p53 reactivation = re-activators of mutant p53. H1299 p53-A138V BP100-luciferase reporter, luminescence, 24 h. Potency, µM (titrated, usually from 92.2 µM), usual class: activators. 320,000 tested, 0.063% active. AID 504706; further: nearly all actives have a fitted effect of over 45% in size
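H1299 (p53-null), stable ts p53-A138V + BP100-Luc; 1000 cells/well, Opti-MEM/10% FBS; cpd 4 pt, 1:5; 24 h, 37 deg C, 5% CO2; detection reagent 10 min RT; luminescence.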
Nrf2 ARE act = Nrf2 pathway activation | AREc32 ARE-luciferase reporter (MCF7-derived line), luminescence, 24 h | Potency, µM (doses to about 46.1 µM), actives largely listed as activators | 410,000 tested, 0.31% active | AID 624171; further: nearly all actives have a fitted effect of over 65% in size
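Luminescent ARE reporter assay in AREc32_Fluc cells: overnight plating at 37 deg C, 24 hr compound incubation, Steady-Glo added, 30 min RT before reading.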
IL2 activator = activators of IL-2; IL-2 activation reporter assay, cell-based qHTS; stimulated with anti-CD3/CD4/CD28 beads; in transgenic mouse T cells; activation, % (series mostly up to about 46 µM); 360,000 tested, 0.065% active; in the data active means activation above about 50%; inconclusive means mostly about 30% to 49%
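Unstimulated transgenic mouse T cells; 60-min compound exposure; bead-based TCR/CD4/CD28 stimulation; 18 h culture, 37 degrees C; dual fluorescence (EGFP, DsRed) plate cytometry.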
BRCA1 expr up = increases BRCA1 expression | MCF7-BRCA1-FFLuc reporter, luminescence, 48 h; response scale: scaled: vehicle 0%, 10 µM genistein 100% | Potency, µM (titrated, usually from 46.1 µM), hits mostly activators | 380,000 tested, 1.1% active | AID 624202; further: nearly all actives have a fitted effect of over 80% in size
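Reporter cells (MCF7, BRCA1 promoter-firefly luciferase) received library compounds across a concentration series for 48 h. End-point luminescence was measured and concentration-effect curves derived after normalization.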
Nrf2 block = Nrf2 pathway inhibition; A549 ARE-Fluc reporter, luciferase luminescence, 18-24 h; Potency, µM (doses to about 46 µM), usual class: inhibitors; 360,000 tested, 2.1% active; AID 504444; further: nearly all actives have a fitted effect of over 60% in size
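A549 ARE_Fluc cells (5000/well, 5% FBS OPTI-MEM) pre-incubated 2 h, then treated with compounds 18-24 h at 37C/5% CO2 in concentration-response. CellTiter-Fluor viability read first; BugLite luciferase luminescence after 15 min at room temperature gives Nrf2 activity.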
A549 tox = counter-screen for Nrf2 inhibitors: cytotoxicity in A549 cells; A549 ARE-Fluc cells, CellTiter-Fluor viability, 18-24 h; Potency, µM (titrated, usually from 46 µM), actives largely listed as inhibitors; 390,000 tested, 0.16% active; AID 504648
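A549 ARE_Fluc cells in 5% FBS OPTI-MEM were exposed to compounds in concentration-response for 18-24 h at 37 deg C. Viability was read by CellTiter-Fluor fluorescence (Ex 405/Em 525) after 30 min, before the luciferase read.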
Of the large screens only hits and unclear results are named; the others gave an inactive call. Compounds with a hit are over-represented: about 3.2% of the library has one in this group of screens. Unless noted, the call rests on the fitted dose curve; in most records, active means well fitted curve in the direction sought with a large enough effect; inconclusive means small, poorly fitted or top-dose-only effect, or another doubt; inactive means no such curve, though single readings can be large; an effect the other way counts as inactive or inconclusive.

CC(=O)N1CCSc2ccc(S(=O)(=O)Nc3ccccc3C)cc21	Nrf2 block 13µM
COCCN1CCN(C(=O)c2ccc3oc(CCCc4ccccc4)nc3c2)CC1	BRCA1 expr up 13µM, Nrf2 block inconclusive
Cc1cc2c(cc1S(=O)(=O)Nc1ccc(C(C)C)cc1)OCCN2C	Nrf2 block 13µM (no result: p53 reactivation, IL2 activator, BRCA1 expr up)
CCOC(=O)c1cc(S(=O)(=O)Nc2ccc(C)cc2Cl)[nH]n1	none (no result: p53 reactivation, IL2 activator, Nrf2 block)
FC(F)Sc1ccc(Nc2ncnc3nc[nH]c23)cc1	p53 reactivation inconclusive, BRCA1 expr up 3.5µM
Cc1ccc(OCc2cc(=O)n3cc(C)sc3n2)c(NC(=O)c2ccco2)c1	none (no result: p53 reactivation, IL2 activator, BRCA1 expr up, Nrf2 block)
Cc1nc(Nc2nc3ccccc3o2)nc2c1CCCC2	Nrf2 block inconclusive (no result: p53 reactivation, Nrf2 ARE act, IL2 activator, BRCA1 expr up)
CCOCC(=O)Nc1nc2ccccc2s1	p53 reactivation inconclusive, BRCA1 expr up 7.9µM, Nrf2 block inconclusive
COc1cccc(NC(=O)Nc2cccn(Cc3ccccc3)c2=O)c1	Nrf2 block 12µM
Cc1ccc(CNC(=O)Cn2ccc3cc(S(=O)(=O)N4CCCCCC4)ccc32)cc1	Nrf2 block 15µM, A549 tox inconclusive
COc1cc(F)c(S(=O)(=O)N2CCN(S(=O)(=O)c3cccs3)CC2)c(F)c1	none (no result: p53 reactivation, Nrf2 ARE act, IL2 activator, BRCA1 expr up)
Cc1cc2c(s1)c1cnn(Cc3cccc([N+](=O)[O-])c3)c(=O)c1n2C	none (no result: p53 reactivation, Nrf2 ARE act, IL2 activator, BRCA1 expr up)
Cc1ccc(C2C(/C=C3/SC(=S)NC3=O)=C(c3cccs3)Oc3ccccc32)cc1 (configuration not stated)	Nrf2 block 13µM, A549 tox 10.3µM
CCCC(=O)Nc1nc2ccc(OCC)cc2s1	p53 reactivation 3.2µM, BRCA1 expr up 6.3µM, Nrf2 block inconclusive
Cc1cc(SCC(=O)c2cccs2)n2nc(C)c(-c3ccc(Cl)cc3)c2n1	none
COc1ccc(-c2nc(-c3ccccc3OC)no2)cc1OC	p53 reactivation inconclusive, BRCA1 expr up 10µM
Cc1cccc(C)c1-n1ncc(C(=O)NCc2ccc3c(c2)OCO3)c1C1CCN(C(=O)OC(C)(C)C)CC1	Nrf2 block inconclusive (no result: p53 reactivation, IL2 activator, BRCA1 expr up)
CS(=O)(=O)N(Cc1ccccc1)c1ccc(C(=O)Nc2cccnc2)cc1	none
O=C(N/N=C/C(Br)=C/c1ccccc1)C(O)c1ccccc1 (configuration not stated)	p53 reactivation inconclusive, Nrf2 ARE act 11µM, Nrf2 block inconclusive
CCC(=O)N1CCN(c2cc(N3CCCC3)c(F)cc2[N+](=O)[O-])CC1	none (no result: p53 reactivation)
Cc1cc(C(C)(C)C)ccc1OCCCCN1CCCC1	none
Cc1cnc(C(=O)OCC(=O)Nc2ccc3c(c2)OCCO3)cn1	none
CCCCSc1nnc(-c2c[nH]c3ccccc23)n1C	p53 reactivation inconclusive, BRCA1 expr up inconclusive
Cc1cc(NC(=O)c2cnn(-c3ccccc3)c2-n2cccc2)ccc1Br	Nrf2 block inconclusive (no result: p53 reactivation, IL2 activator, BRCA1 expr up)
Cc1ncc(N=Nc2ccccc2)c(-c2ccccc2)n1	Nrf2 ARE act 4µM
COc1cc2oc3cc(C#Cc4ccc(N)cc4)ccc3c(=O)c2cc1OC	Nrf2 block 16µM, A549 tox inconclusive (no result: p53 reactivation)
COc1ccc(C2Cc3ccccc3C(=O)N2Cc2ccccc2)cc1COc1ccc(NC(C)=O)cc1 (configuration not stated)	none (no result: p53 reactivation, Nrf2 ARE act, IL2 activator, BRCA1 expr up)
Cc1nn(CC(=O)NCc2ccc(N(C)C)cc2)c(=O)c2c(C)n(-c3ccc(Cl)cc3)nc12	none (no result: p53 reactivation, IL2 activator, BRCA1 expr up, Nrf2 block)
CS(=O)c1nc(-c2ccc(Br)cc2)cc(-c2ccccc2)c1C#N (configuration not stated)	Nrf2 block 15µM, A549 tox inconclusive
CCOC(=O)Cc1ccc(NC(=O)N2CCC(CN3CCC(C)CC3)CC2)cc1	none (no result: p53 reactivation, IL2 activator, BRCA1 expr up)
CCC(Cn1nnc2ccccc2c1=O)NC(=O)Nc1ccc(C)cc1C (configuration not stated)	none (no result: p53 reactivation, IL2 activator, BRCA1 expr up)
O=C(CN1C(=O)NC2(CCCCCC2)C1=O)Nc1cccc(F)c1	none
CC(=O)c1ccc(OCC(O)Cn2nnc3ccccc32)cc1 (configuration not stated)	BRCA1 expr up inconclusive
CCCCc1c(C)c2ccc(OCC(C)=O)cc2oc1=O	p53 reactivation inconclusive, BRCA1 expr up inconclusive (no result: Nrf2 block)
CCOC(=O)Cn1c(C2CC(=O)N(c3ccc(C)cc3)C2)nc2ccccc21 (configuration not stated)	Nrf2 block 20.6µM (no result: p53 reactivation, IL2 activator)
CCCCc1nc2cc(C(=O)N3CCCC3)ccc2o1	BRCA1 expr up 8.9µM
Cc1[nH]c2ccccc2c1/C=C/c1c(C)[nH]c2ccccc12	none (no result: p53 reactivation, Nrf2 ARE act, IL2 activator, Nrf2 block, A549 tox)
Cc1ccc(NC(=S)NCCSc2ccc(Cl)cc2)cc1	Nrf2 block inconclusive
S=C(NCCCN(Cc1ccc(Cl)c(Cl)c1)c1ccc(Br)cn1)NCCc1cnc[nH]1	none (no result: p53 reactivation, Nrf2 ARE act, IL2 activator, BRCA1 expr up)
COc1ccc(NC(=O)c2cc3c(s2)CCC(C)C3)cc1S(=O)(=O)N1CCOCC1 (configuration not stated)	Nrf2 block 18µM
COc1ccccc1CNC(=O)c1ccc(Cn2c(SCc3ccccc3)nc3cccnc32)cc1	Nrf2 block inconclusive (no result: p53 reactivation, IL2 activator, BRCA1 expr up)
O=C(Cn1cnc2ccccc2c1=O)Nc1ccc2c(c1)OCO2	p53 reactivation inconclusive, BRCA1 expr up inconclusive, Nrf2 block inconclusive
O=[N+]([O-])c1ccccc1C=NNc1ccccc1	Nrf2 ARE act 6.3µM (no result: p53 reactivation)
COc1ccc(CC(=O)Nc2cccc(-c3nnc(-c4ccco4)o3)c2)cc1	Nrf2 block 6.51µM, A549 tox inconclusive
Cc1ccc(CNc2cc(-c3nn4c(C)nnc4s3)ccc2C)s1	Nrf2 block 16.4µM
CCOc1ccc(N(CC(=O)Nc2ccc(C)cc2)S(C)(=O)=O)cc1	p53 reactivation inconclusive, BRCA1 expr up 8.9µM, Nrf2 block inconclusive
Cc1nc(-c2cccc(NC(=O)c3ccc(-n4nccc4C)cc3)c2)cs1	Nrf2 block 16µM
O=S(=O)(c1ccc(-c2csc(Nc3ccc(Br)cc3)n2)cc1)N1CCCC1	Nrf2 block 8.2µM
Cc1cc(NC(=O)c2cncc(Br)c2)ccc1NC(=O)c1cc2ccccc2o1	Nrf2 block 13µM, A549 tox inconclusive
O=C(CSc1nnc(Cc2ccccc2)n1Cc1ccco1)NC12CC3CC(CC(C3)C1)C2	Nrf2 block 26µM

Assay outcomes deposited in PubChem by National Center for Advancing Translational Sciences (NCATS).
